Bioassay records from PubChem.
SARS 3CLpro inh – SARS-CoV 3CLpro protease inhibition. 290,000 compounds, 0.14% hits. P0C6X7. AID 1706. inhibition, % at 6 µM. recombinant SARS-CoV 3CLpro, quenched FRET peptide cleavage; in the data active = inhibition above about 12%
CCHFV vOTU inh – blocks the CCHF virus ovarian tumor domain protease; CCHFV vOTU protease, Pep-AMC fluorescence; inhibition, % at 11.5 µM; 370,000 compounds, 0.55% hits; AID 651958; in the data active = inhibition above about 30%
Mtb FBA inh – inhibits M. tuberculosis FBA enzyme. purified M. tuberculosis FBA, fluorescence read-out. inhibition, % at 1 µM. 360,000 compounds, 2.3% hits. AID 588726
GDH-TPI counter-1 – GDH-TPI coupled enzyme inhibition counter-screen | GDH-TPI coupled enzyme counterscreen, NADH absorbance | inhibition, % at 4.8 µM | 360,000 compounds, 1.2% hits | AID 588335; in the data active = inhibition above about 30%
VHR inh abs – inhibitors of human VHR1 phosphatase (DUSP3). P51452. recombinant VHR phosphatase, pNPP absorbance. inhibition, % at 13.3 µM. 290,000 compounds, 0.52% hits. AID 1654; in the data active = inhibition above about 50%
RecA splice inh – inhibitors of M. tuberculosis RecA intein splicing; cell-free RecA intein splicing, fluorescence; 290,000 compounds, 0.75% hits; inhibition, % (no concentration beside the values); AID 2221; in the data active = inhibition above about 30%
Mtb FBA confirm – Mtb FBA inhibition, confirmed | shares compounds with Mtb FBA inh | inhibition, % at 1 µM | 5,600 compounds, 78% hits | purified M. tuberculosis FBA, fluorescence read-out
GDH-TPI counter-2 – GDH-TPI inhibition counter-screen for FBA inhibitors | AID 652141 | GDH-TPI coupled enzyme counterscreen, fluorescence | 5,600 compounds, 81% hits | shares compounds with Mtb FBA inh | inhibition, % at 1 µM; in the data active = inhibition above about 10%
A number is an active result; n = inactive; x = no result given; + = active, no number. An excerpt weighted towards active compounds, which were near 4.7% of everything screened. Rule as the data show it, unless noted: active = inhibition above about 27%; inactive = the rest.

SMILES	SARS 3CLpro inh	CCHFV vOTU inh	Mtb FBA inh	GDH-TPI counter-1	VHR inh abs	RecA splice inh	Mtb FBA confirm	GDH-TPI counter-2
CC1(C)CC(NC(=O)c2cc([N+](=O)[O-])cc([N+](=O)[O-])c2)CC(C)(C)N1	n	n	n	n	n	n	x	x
c1ccc(CNc2c(-c3cccc(SC4CCCCC4)c3)nc3ccccn23)cc1	x	n	46	n	x	x	100	65
COC(=O)c1cc(NC(=O)COC(=O)C2CCC2)cc(C(=O)OC)c1	x	n	n	n	x	n	x	x
COc1ccc(-c2ccc3c(=O)cc(-c4ccsc4)oc3c2)cn1	x	n	48	n	x	x	n	n
Cc1cc(OCC(=O)NCCCN2CCOCC2)c2c(C)c(C)c(=O)oc2c1	n	n	86.1	n	n	n	129.3	144.2
Cc1cc2[nH]c(=O)cc(-c3ccccc3)n2n1	n	n	34.0	n	n	n	153.3	119.8
CC1(C(=O)O)Oc2cccnc2NC1=O (configuration not stated)	n	n	n	n	n	n	x	x
Cc1nc(C(F)(F)F)ccc1C(=O)N1CCCCCC1(C)C(=O)NCC(C)C (configuration not stated)	x	n	n	n	x	x	x	x
COc1cc(/C=N\NC(=O)c2ccc(Cl)cc2)ccc1Oc1ccc([N+](=O)[O-])cn1	n	n	n	n	n	n	x	x
COc1cccc(CN2CC(C(=O)NCCc3cn4cccnc4n3)CCC2=O)c1 (configuration not stated)	x	n	47	n	x	x	102	71
CC(OC(=O)c1cccnc1Cl)C(=O)Nc1ccc2c(c1)OCCO2 (configuration not stated)	n	n	35	n	n	x	161	130
N#Cc1nc(COc2ccc(F)cc2)oc1N1CCCC1	n	n	n	n	n	n	x	x
Cc1nc2ccc(S(=O)(=O)Nc3cccc(-c4nc5cccnc5s4)c3)cc2s1	n	n	n	n	n	n	x	x
C=CCNc1nc(NCc2ccccc2)c(C#N)c2c1CN(C)CC2	n	n	71	n	n	n	58	52
C=CCn1c(C)cc(C(=O)COC(=O)CCc2cc(OC)c(OC)c(OC)c2)c1C	x	n	n	n	x	x	x	x
Cc1nc2c(C(=O)N3CCCC3)cnn2c(C)c1Cc1c(F)cccc1Cl	n	n	n	n	n	n	x	x
CC(=O)c1cccc(NC(=S)Nc2cccc3ccccc23)c1	n	n	42	n	n	n	63	33
COc1ccc(N2CCN(c3ccc(Cl)nn3)CC2)cc1	n	n	n	n	n	n	x	x
O=C(COc1ccc2ccc(=O)oc2c1)NC1CCCC1	n	n	n	n	n	n	x	x
COc1ccc2oc(C(=O)OCC(=O)N3CCC(C)CC3)c(C)c2c1	n	n	44	n	n	n	n	n
CC(=O)N1CCC2(CC1)CC(=O)c1cc(OCC(=O)NCc3ccc(C)cc3)ccc1O2	n	n	51	n	n	n	n	n
CCCCn1nc2cc(C(=O)N[C@H](C)C3CCCCC3)ccc2c1OCC	n	n	53	n	n	n	45	39
CC(=O)Nc1cc(-c2cccc(C(=O)NCCN(C)C)c2)cn2c(-c3ccc(S(C)(=O)=O)cc3)cnc12	x	n	61.2	n	x	x	+	+
O=C1NC(c2ccccc2O)Nc2ccccc21 (configuration not stated)	n	n	33	n	n	n	n	11
Cc1cc(C)c2nc(-c3ccccn3)cc(C(=O)NCc3ccco3)c2c1	n	n	50.7	n	n	n	+	198.7
O=C1CCCC2=C1C(c1ccc(O)c(O)c1)c1c(ccc3ncccc13)N2 (configuration not stated)	n	n	n	n	n	n	x	x
COc1cc(CN2C[C@@H](CO)O[C@@H](n3cnc4c(NC5CCC5)ncnc43)C2)cc(OC)c1OC	x	n	n	n	x	x	x	x
C[C@H]1CN(S(=O)(=O)C(C)(C)C)[C@@H](CCO)/C1=C\CCO	x	n	x	x	x	x	x	x
COc1ccc(N2CCN(CCNS(=O)(=O)c3c(C(C)C)cc(C(C)C)cc3C(C)C)CC2)cc1	x	n	x	x	x	x	x	x
O=C(O)CCCc1ccc2ccc3cccc4ccc1c2c34	n	n	55.9	35.3	n	n	+	+
